# Results reported in PubChem BioAssay.
# The source made the active and inactive calls. Unless noted, no rule for the calls is given here.
# Legend:
# [1] = resazurin metabolic signal in HepG2 cells – cell-based, resazurin fluorescence, 24 h, PK04 Diversity Set, profiling panel (AID 1172); details: HepG2 viability, higher = more signal; also: test concentration not given here
# [2] = budding yeast growth changes without added modifier – OD600, strain BY4716, 24 h, basal condition, primary screen (AID 1173); details: S. cerevisiae BY4716 growth, OD600, 24 h; higher = more signal, called active from +8 up or from −8 down
# [3] = viability profiling in MM1S myeloma cells – cell-based, resazurin fluorescence, basal, 24 h, PK04 Diversity Set, profiling panel (AID 1174); details: higher = more signal, called active from +8 up or from −8 down;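 also: MM1S multiple myeloma cell line; test concentration not given here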
# [4] = target: Dihydroorotate dehydrogenase (quinone), mitochondrial (Plasmodium falciparum (isolate 3D7)) (UniProt Q08210); test: inhibition of P. falciparum DHODH – biochemical, C-terminal His tag, absorbance 600 nm, primary screen (AID 1175); details: PfDHODH enzyme, DCIP absorbance 600 nm; higher = more signal, called active from +8 up or from −8 down;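 also: recombinant parasite enzyme with a five histidine tag at its C terminus; test concentration not given here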
# [5] = inhibition of PAO1 biofilm formation – strain PAO1, LB-PBS medium, absorbance 600 nm, primary screen (AID 1176); also: test concentration not given here; details: P. aeruginosa PAO1 growth/biofilm, A600, 12 h; higher = more signal
# [6] = growth modulation of vineyard yeast isolate – strain RM11-1a, OD600, basal, 24 h, primary screen (AID 1177);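 also: cultures grown under basal conditions with no added stressor; test concentration not given here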; details: S. cerevisiae RM11-1a growth, OD600, 24 h; higher = more signal, called active from +8 up or from −8 down
# [7] = growth of efflux-deficient E. coli DRC39 – strain DRC39, OD650, 24 h, E. coli filamentation inducers, primary screen (AID 1178);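 also: growth measured as culture turbidity by optical density at 650 nm; test concentration not given here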; details: E. coli DRC39 acrAB, higher = more signal, called active from +8 up or from −8 down
# [8] = growth of efflux-deficient E. coli DRC39 – strain DRC39, OD650, 48 h, E. coli filamentation inducers, primary screen (AID 1179);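 also: screen aims at cell division blockers that make cells filament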; details: E. coli DRC39 delta-acrAB growth, higher = more signal, called active from +8 up or from −8 down
# [9] = viability profiling in RPMI8226 myeloma cells – cell-based, resazurin fluorescence, basal, 24 h, PK04 Diversity Set, profiling panel (AID 1180); details: higher = more signal;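 also: RPMI8826 multiple myeloma cell line at 5000 cells per well; test concentration not given here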
# [10] = target: E3 ubiquitin-protein ligase XIAP (Homo sapiens) (UniProt P98170); test: small molecules binding XIAP protein – biophysical, small-molecule microarray, fluorescence 635 nm, primary screen (AID 1181); details: higher = more signal;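 also: score merges 667 nm emission and signal to noise over triplicate slides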
# Sequence of E3 ubiquitin-protein ligase XIAP (Homo sapiens) (P98170 whole entry, looked up): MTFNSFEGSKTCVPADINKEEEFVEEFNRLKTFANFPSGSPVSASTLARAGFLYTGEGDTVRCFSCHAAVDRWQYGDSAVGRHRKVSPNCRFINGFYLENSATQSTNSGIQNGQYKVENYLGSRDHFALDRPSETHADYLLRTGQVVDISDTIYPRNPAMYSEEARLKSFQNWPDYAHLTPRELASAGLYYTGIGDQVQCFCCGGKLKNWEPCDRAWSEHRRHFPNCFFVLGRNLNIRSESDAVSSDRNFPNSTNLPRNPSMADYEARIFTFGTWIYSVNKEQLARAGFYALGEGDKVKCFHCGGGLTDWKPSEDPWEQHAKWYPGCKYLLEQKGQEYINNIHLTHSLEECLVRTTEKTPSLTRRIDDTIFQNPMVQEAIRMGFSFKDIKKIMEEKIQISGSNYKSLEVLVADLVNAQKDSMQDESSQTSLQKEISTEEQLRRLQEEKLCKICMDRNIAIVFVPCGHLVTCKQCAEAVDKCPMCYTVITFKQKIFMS
# Sequence of Dihydroorotate dehydrogenase (quinone), mitochondrial (Plasmodium falciparum (isolate 3D7)) (Q08210 whole entry, looked up): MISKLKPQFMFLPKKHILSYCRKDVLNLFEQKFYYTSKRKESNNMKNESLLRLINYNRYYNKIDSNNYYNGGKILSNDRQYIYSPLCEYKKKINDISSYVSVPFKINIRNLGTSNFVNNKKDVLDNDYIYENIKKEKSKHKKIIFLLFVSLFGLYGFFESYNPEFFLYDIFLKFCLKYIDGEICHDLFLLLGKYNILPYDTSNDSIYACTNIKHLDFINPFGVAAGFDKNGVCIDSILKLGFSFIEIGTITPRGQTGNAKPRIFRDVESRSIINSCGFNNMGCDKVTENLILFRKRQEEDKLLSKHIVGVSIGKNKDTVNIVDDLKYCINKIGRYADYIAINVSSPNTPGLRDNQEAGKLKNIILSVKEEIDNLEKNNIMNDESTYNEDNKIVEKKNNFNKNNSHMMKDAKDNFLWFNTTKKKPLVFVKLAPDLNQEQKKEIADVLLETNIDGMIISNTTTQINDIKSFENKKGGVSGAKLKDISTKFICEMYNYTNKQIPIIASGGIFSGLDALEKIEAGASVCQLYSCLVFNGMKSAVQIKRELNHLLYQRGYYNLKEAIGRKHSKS
SMILES,z-score [1],z-score [2],z-score [3],composite z-score [4],z-score [5],z-score [6],z-score [7],z-score [8],z-score [9],composite z-score [10]
COC(=O)[C@@]1(Cc2ccccc2)[C@H]2c3cc(C(=O)N(C)C)n(Cc4ccc(O)c(OC)c4)c3C[C@H]2CN1C(=O)c1ccccc1,0.563,1.12 (inactive),0.301 (inactive),-2.88 (inactive),1.47 (inactive),0.458 (inactive),-0.846 (inactive),0.202 (inactive),-1.24,0.0422
COc1ccccc1CN1C(=O)c2ccccc2[C@](Cc2ccccc2I)(C(=O)NCCN2CCOCC2)[C@@H]1c1ccc(CO)cc1,-2.07,-0.261 (inactive),-0.914 (inactive),-1.1 (inactive),0.817 (inactive),-0.897 (inactive),0.533 (inactive),0.908 (inactive),-1.66,-0.108
COC(=O)[C@@]1(Cc2ccc(OC)cc2)[C@H]2c3cc(C(=O)N(C)C)n(CCF)c3C[C@H]2CN1C(=O)c1ccccc1,0.586,2 (inactive),-0.386 (inactive),0.343 (inactive),-0.278 (inactive),0.177 (inactive),0.471 (inactive),-0.143 (inactive),-0.102,-0.0592
O=C1C2C=CC(C(O)c3cccc4ccccc34)N(Nc3ccccc3)C2C(=O)N1c1ccccc1 (stereo not given),0.451,-3.11 (inactive),0.0605 (inactive),0.651 (inactive),1.6 (inactive),-0.0805 (inactive),-0.148 (inactive),0.133 (inactive),-0.0011,0.197
C=CCC(OC(C)=O)[C@@H]1[C@@H](N(Cc2cccc3ccccc23)C(=O)Cc2ccc(F)cc2)c2cc(OCCCO)ccc2N1C(=O)Cc1ccc(OC)cc1 (stereo not given in full),0.303,-1.61 (inactive),0.738 (inactive),-0.83 (inactive),-0.206 (inactive),-1.16 (inactive),0.248 (inactive),0.927 (inactive),1.01,-0.01
C=C(C)[C@@H]1CC=C(C(O)C2C=CC3C(=O)N(C4CCCCC4)C(=O)C3N2Nc2ccc(OC)cc2)CC1 (stereo not given in full),0.14,0.702 (inactive),-0.0469 (inactive),-0.157 (inactive),0.987 (inactive),0.0587 (inactive),-0.703 (inactive),-0.0015 (inactive),0.199,0.356
O=C1CSC(c2cccc([N+](=O)[O-])c2)N1c1ccccc1 (stereo not given),0.0598,0.483 (inactive),-0.0906 (inactive),-0.861 (inactive),0.199 (inactive),0.468 (inactive),0.869 (inactive),0.869 (inactive),0.407,-0.0056
NC(=O)[C@@H]1[C@H]2C(=O)O[C@H](c3ccccc3)[C@H](c3ccccc3)N2[C@H](c2ccccc2OCCO)[C@@]12C(=O)Nc1ccc(C#CCCO)cc12,1.06,-1.45 (inactive),-0.476 (inactive),-0.58 (inactive),-0.104 (inactive),0.895 (inactive),0.386 (inactive),-0.318 (inactive),-1.29,-0.0048
COc1ccc([Si](C)(C)[C@@H]2[C@@H](CCO)O[C@]3(C(=O)N(Cc4ccc(N5C(=O)c6ccccc6Oc6ccccc65)cc4)c4ccccc43)[C@H]2C)cc1,0.0213,2.15 (inactive),-0.848 (inactive),-0.343 (inactive),2.88 (inactive),4.38 (inactive),0.365 (inactive),-0.275 (inactive),-3.07,-0.203
C=CCC(OC(C)=O)[C@@H]1[C@@H](N(Cc2cccc3ccccc23)C(=O)c2ccc(C)cc2)c2cc(OCCCO)ccc2N1C(=O)c1ccc2ccccc2c1 (stereo not given in full),0.924,-0.0786 (inactive),1.27 (inactive),-1.86 (inactive),0.101 (inactive),-1.7 (inactive),1.24 (inactive),1.8 (inactive),1.04,-0.152
COC(=O)[C@@]1(Cc2ccccc2)[C@H]2c3cc(C(=O)N4CCCC4)n(CCO)c3C[C@H]2CN1C(=O)c1ccccc1,0.445,0.192 (inactive),-0.892 (inactive),-1.2 (inactive),0.259 (inactive),-0.483 (inactive),0.355 (inactive),1.05 (inactive),0.309,0.202
C/C=C/[C@@H](CCn1cc([C@H](O)c2ccccc2)nn1)[Si](C)(C)c1ccc(OC)cc1,0.121,-1.5 (inactive),-0.567 (inactive),-0.222 (inactive),0.0002 (inactive),0.72 (inactive),0.508 (inactive),-0.253 (inactive),-0.472,-0.0918
C=CC[C@@]1(C(=O)NCC(O)CO)N=C(c2ccc(OCCCO)cc2)O[C@@H]1c1ccccc1 (stereo not given in full),0.483,-2.05 (inactive),0.552 (inactive),0.358 (inactive),-0.223 (inactive),-0.108 (inactive),2.08 (inactive),0.196 (inactive),0.934,-0.0374
CCCNC(=O)[C@@]1(Sc2ccc(C)cc2)CC(=O)N(Cc2ccccc2)[C@@H]1c1ccc(CO)cc1I,-0.38,-2.59 (inactive),-3.26 (inactive),-11.5 (active),1.14 (inactive),-0.598 (inactive),0.214 (inactive),0.0547 (inactive),-2.81,0.0471
CC(C)c1ccc(NN2C(C(O)c3cccs3)C=CC3C(=O)N(c4ccccc4)C(=O)C32)cc1 (stereo not given),-1.75,-2.27 (inactive),-1.73 (inactive),0.355 (inactive),0.835 (inactive),0.883 (inactive),-0.649 (inactive),-0.73 (inactive),-1.14,0.44
COC(=O)[C@@]1(Cc2ccc(F)cc2)[C@@H]2[C@@H](CC(=O)[C@H]2CC(=O)C(=O)N2CCCC2)CN1C(=O)c1ccccc1,-0.572,0.508 (inactive),-1.78 (inactive),-0.238 (inactive),1.03 (inactive),0.23 (inactive),-1.25 (inactive),-0.212 (inactive),-3.35,-0.0553
O=C1C[C@@](C(=O)O)(c2ccc([N+](=O)[O-])cc2)[C@@H](c2ccc(CO)cc2)N1CC12CC3CC(CC(C3)C1)C2,-0.246,-0.418 (inactive),-0.646 (inactive),-3.13 (inactive),0.692 (inactive),1.08 (inactive),0.667 (inactive),0.507 (inactive),-0.474,-0.234
C#CCNS(=O)(=O)N(C)C,0.175,-0.61 (inactive),-0.207 (inactive),0.196 (inactive),-0.218 (inactive),0.648 (inactive),-0.263 (inactive),0.56 (inactive),0.544,-0.05
CCCC=C(CCC)[C@@H](NS(=O)(=O)CC)c1ccccc1,0.281,1.32 (inactive),-0.364 (inactive),-0.317 (inactive),0.302 (inactive),0.462 (inactive),-1.1 (inactive),-0.0887 (inactive),-0.745,0.23
CCCC=C(CCC)[C@@H](NC(=O)Cc1ccccc1)c1ccc(C(=O)OC)cc1,-0.704,0.951 (inactive),-1.14 (inactive),-0.831 (inactive),0.964 (inactive),1.49 (inactive),0.276 (inactive),0.543 (inactive),-0.702,0.11
CC1C=C(CCCO)C=C(C(=O)OCCS(C)(=O)=O)C(C(=O)OCCS(C)(=O)=O)=CN1Cc1cccc(OC(F)(F)F)c1 (stereo not given),-0.096,-3.46 (inactive),-0.0212 (inactive),-2.15 (inactive),0.944 (inactive),0.309 (inactive),0.736 (inactive),0.503 (inactive),0.0364,-0.0659
O=[N+]([O-])c1ccc(C[n+]2ccc(-c3ccc(CO)cc3)cc2)o1,-0.216,-5.16 (inactive),-0.979 (inactive),-1.94 (inactive),0.503 (inactive),-0.0644 (inactive),-1.11 (inactive),-0.495 (inactive),-0.904,-0.0047
CCOC(=O)C1=CC[C@@H](c2ccccc2)N(S(=O)(=O)c2ccc(C)cc2)[C@H]1C=C(C)C,0.576,2.78 (inactive),-0.85 (inactive),0.274 (inactive),0.229 (inactive),1.65 (inactive),-0.147 (inactive),0.449 (inactive),-2.1,0.394
CC(C)CNC(=O)[C@@]1(C)c2ccccc2C(=O)N(Cc2ccccc2)[C@H]1c1ccc(CO)cc1,0.702,-0.11 (inactive),-0.0059 (inactive),-0.362 (inactive),-0.273 (inactive),-1.07 (inactive),0.165 (inactive),-0.185 (inactive),-0.551,-0.395
CCCC=C(CCC)[C@@H](NS(=O)(=O)c1ccccc1)c1ccc(C(F)(F)F)cc1,-0.574,0.892 (inactive),-2.56 (inactive),-0.62 (inactive),-0.415 (inactive),1.07 (inactive),-0.28 (inactive),-0.428 (inactive),-3.59,0.0039
